“And” between values parts separate entries of the source, which are not always exact repeats. Identical values can stand only once. Records with an inconclusive call do not appear. More than one record can exist for a structure, and the calls need not agree. The source made the active and inactive calls. Calls follow the shape of the dose curve; as a rule, active = well fitted curve in the direction sought with a large enough effect; inconclusive = small, poorly fitted or top-dose-only effect, or another doubt; inactive = no such curve, though single readings can be large; an effect the other way counts as inactive or inconclusive.
Assays:
CRL-7250 = normal cell line; assay: Cytotoxic Profiling of Annotated Libraries Using Quantitative High-Throughput Screening (AID 1296008); details: Five cell lines viability, CellTiter-Glo ATP luminescence, 48-72 h; max response: stronger effect = lower value; also: nearly all actives have a fitted effect of over 60% in size; also: potency is read from the fitted curve at half-maximal effect; as to max response: % is scaled to controls: 0 for no effect and ±100 for the full control effect
How it was run: (§1)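 Cytotoxicity was measured as CellTiter-Glo ATP luminescence, read after 10 min at room temperature. Compound treatment of the cells lasted 48 or 72 hr at 37 degrees Celsius in a qHTS format.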

HEK293 = assay: as above; details: Five cell lines viability, CellTiter-Glo ATP luminescence, 48-72 h; max response: stronger effect = lower value
How it was run: as §1

KB-3-1 = assay: as above; details: Five cell lines viability, CellTiter-Glo ATP luminescence, 48-72 h; max response: stronger effect = lower value
How it was run: as §1

NIH3T3 [1] = assay: as above; details: Five cell lines viability, CellTiter-Glo ATP luminescence, 48-72 h; max response: stronger effect = lower value
How it was run: as §1

MCC-13 = assay: qHTS assay to identify novel small-molecules to repurpose for Merkel cell carcinoma treatment (AID 1296009); details: MCC and control cell lines, CellTiter-Glo viability, 72 h; series mostly up to 46 µM; also: nearly all actives have a fitted effect of over 60% in size; also: potency is read from the fitted curve at half-maximal effect
How it was run: (§2)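 Cell viability measured by CellTiter-Glo following 72 hr compound treatment at 37 degree celsius, with NPC and MIPE libraries tested in 8- and 11-point concentration series.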

MCC-26 = assay: as above; details: MCC and control cell lines, CellTiter-Glo viability, 72 h; series mostly up to 46 µM
How it was run: as §2

MKL-1 = assay: as above; details: MCC and control cell lines, CellTiter-Glo viability, 72 h; series mostly up to 46 µM
How it was run: as §2

MKL-2 = assay: as above; details: MCC and control cell lines, CellTiter-Glo viability, 72 h; series mostly up to 46 µM
How it was run: as §2

UISO = assay: as above; details: MCC and control cell lines, CellTiter-Glo viability, 72 h; series mostly up to 46 µM
How it was run: as §2

WaGa = assay: as above; details: MCC and control cell lines, CellTiter-Glo viability, 72 h; series mostly up to 46 µM
How it was run: as §2

C33A = assay: Primary qHTS to identify gynecologic anti-cancer compounds using libraries of approved drugs and bioactive compounds (AID 1345084); details: Gynecologic cancer cell panel viability, ATPlite luminescence, 48 h; series mostly up to 57.5 µM; also: % is scaled to controls: 0 for no effect and ±100 for the full control effect; nearly all actives have a fitted effect of over 55% in size
How it was run: (§3)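 Cytotoxicity screen measuring ATP content by luciferase luminescence. Each compound is applied at five concentrations for 48 h at 37 C with 5% CO2.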

CAOV3 = assay: as above; details: Gynecologic cancer cell panel viability, ATPlite luminescence, 48 h; series mostly up to 57.5 µM
How it was run: as §3

CASKI = assay: as above; details: Gynecologic cancer cell panel viability, ATPlite luminescence, 48 h; series mostly up to 57.5 µM
How it was run: as §3

Es-2 = assay: as above; details: Gynecologic cancer cell panel viability, ATPlite luminescence, 48 h; series mostly up to 57.5 µM
How it was run: as §3

TAB165 = assay: qHTS profiling for inhibitors of Plasmodium falciparum proliferation (AID 504749); also: nearly all actives have a fitted effect of over 60% in size; also: potency is read from the fitted curve at half-maximal effect; details: P. falciparum in erythrocytes, SYBR Green DNA, 72 h; series mostly up to 28.7 µM
How it was run: (§4)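 In a 72 h erythrocytic culture (37 C, humidified, 5% CO2) at 2.5% hematocrit and 0.3% starting parasitemia, compounds were tested; SYBR Green I in detergent lysis buffer stained parasite DNA overnight.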

W2 = assay: as above; details: P. falciparum in erythrocytes, SYBR Green DNA, 72 h; series mostly up to 28.7 µM
How it was run: as §4

HaCat [2] = assay: Cytotoxic Profiling of Annotated Libraries Using Quantitative High-Throughput Screening (AID 1296008); details: Five cell lines viability, CellTiter-Glo ATP luminescence, 48-72 h; max response: stronger effect = lower value; also: nearly all actives have a fitted effect of over 60% in size; also: potency is read from the fitted curve at half-maximal effect; as to max response: % is scaled to controls: 0 for no effect and ±100 for the full control effect
How it was run: as §1

NIH3T3 [3] = assay: qHTS assay to identify novel small-molecules to repurpose for Merkel cell carcinoma treatment (AID 1296009); details: MCC and control cell lines, CellTiter-Glo viability, 72 h; at 44.8 µM (top of the series) unless noted; also: nearly all actives have a fitted effect of over 60% in size; also: potency is read from the fitted curve at half-maximal effect
How it was run: as §2

HACAT [4] = assay: as above; details: MCC and control cell lines, CellTiter-Glo viability, 72 h; at 44.8 µM (top of the series) unless noted
How it was run: as §2

HEK293T = assay: as above; details: MCC and control cell lines, CellTiter-Glo viability, 72 h; at 44.8 µM (top of the series)
How it was run: as §2

Cc1ccnc(NS(=O)(=O)c2ccc(NC(=O)Nc3ccc(S(=O)(=O)Nc4nccc(C)n4)cc3)cc2)n1
inactive: max response (CRL-7250) -2.52% | max response (HEK293) -3.29% | outcome (KB-3-1) | max response (NIH3T3 [1]) -7.88% | Potency (MCC-13) | Potency (MCC-26) | Potency (MKL-1) | Potency (MKL-2) | Potency (UISO) | Potency (WaGa) | Potency (C33A) | Potency (CAOV3) | Potency (CASKI) | Potency (Es-2)
active: Potency (CRL-7250) 0.372 µM | Potency (HEK293) 0.418 µM | Potency (KB-3-1) 2.35 µM | Potency (NIH3T3 [1]) 2.09 µM

Cc1[nH]c(=O)c(C#N)cc1-c1ccc2nccn2c1
inactive: Potency (TAB165) | Potency (W2) | max response (CRL-7250) 0.18% | outcome (CRL-7250) | max response (HEK293) 3.47% | max response (HaCat [2]) -13.2% and -27.6% | max response (KB-3-1) -3.5% and -14.6% | max response (NIH3T3 [1]) -20.6% | outcome (NIH3T3 [1]) | Potency (MCC-13) | Potency (MCC-26) | Potency (MKL-1) | Potency (MKL-2) | outcome (NIH3T3 [3]) | Potency (UISO) | Potency (WaGa) | Potency (C33A) | Potency (CAOV3) | Potency (CASKI) | Potency (Es-2)

CCOC(=O)C1=C[C@]2(CC)CCCN3CCc4c(n1c1ccccc41)[C@@H]32
active: Potency (TAB165) 12.6 µM
inactive: max response (CRL-7250) 1.21% | outcome (CRL-7250) | max response (KB-3-1) 2.59% and -10.9% | max response (NIH3T3 [1]) -12.6% | Potency (MCC-13) | Potency (MCC-26) | Potency (MKL-1) | Potency (UISO) | Potency (WaGa) | Potency (C33A) | Potency (CAOV3) | Potency (CASKI) | Potency (Es-2)

N=c1nc(N2CCCCC2)cc(N)n1O
inactive: Potency (TAB165) | Potency (W2) | max response (CRL-7250) -9.52% and -1.74% | max response (HEK293) 3.36% | outcome (HEK293) | outcome (HaCat [2]) | max response (NIH3T3 [1]) 3.13% | outcome (NIH3T3 [1]) | outcome (HACAT [4]) | outcome (HEK293T) | Potency (MCC-13) | Potency (MCC-26) | Potency (MKL-1) | Potency (MKL-2) | outcome (NIH3T3 [3]) | Potency (UISO) | Potency (WaGa) | Potency (C33A) | Potency (CAOV3) | Potency (Es-2)

O=C1CCC(N2C(=O)c3ccccc3C2=O)C(=O)N1 (stereo unspecified)
inactive: Potency (TAB165) | Potency (W2) | max response (CRL-7250) 1.53% | outcome (CRL-7250) | max response (HEK293) -7.21% | outcome (HEK293) | max response (HaCat [2]) 2.55% | outcome (HaCat [2]) | max response (KB-3-1) 0.83% and 2.13% | max response (NIH3T3 [1]) -0.804% | outcome (NIH3T3 [1]) | outcome (HACAT [4]) | outcome (HEK293T) | Potency (MCC-13) | Potency (MKL-1) | Potency (MKL-2) | outcome (NIH3T3 [3]) | Potency (UISO) | Potency (WaGa) | Potency (C33A) | Potency (CAOV3) | Potency (CASKI) | Potency (Es-2)

NC(N)=NC(=O)c1nc(Cl)c(N)nc1N
inactive and 29.9 µM (active): Potency (WaGa)
active: Potency (TAB165) 11.2 µM | Potency (W2) 2.13 µM
inactive: max response (CRL-7250) -0.0311% | outcome (CRL-7250) | max response (HEK293) -13.2% and 2.01% | max response (HaCat [2]) -3.73% | outcome (HaCat [2]) | outcome (KB-3-1) | max response (NIH3T3 [1]) -0.651% | outcome (NIH3T3 [1]) | outcome (HACAT [4]) | Potency (MCC-13) | Potency (MCC-26) | Potency (MKL-1) | Potency (MKL-2) | outcome (NIH3T3 [3]) | Potency (UISO) | Potency (C33A) | Potency (CAOV3) | Potency (CASKI) | Potency (Es-2)

O=c1n(CCCN2CCN(c3cccc(Cl)c3)CC2)nc2ccccn12
inactive: Potency (TAB165) | Potency (W2) | max response (CRL-7250) -10.4% | outcome (CRL-7250) | max response (HEK293) 2.07% and 1.71% | max response (HaCat [2]) -8.88% | outcome (HaCat [2]) | max response (KB-3-1) -0.946% and 1.57% | max response (NIH3T3 [1]) 3.22% and 3% | outcome (HACAT [4]) | Potency (MCC-13) | Potency (MCC-26) | Potency (MKL-1) | Potency (MKL-2) | Potency (UISO) | Potency (WaGa) | Potency (C33A) | Potency (CAOV3) | Potency (CASKI) | Potency (Es-2)

Cc1cn[nH]c1
inactive and 2.96 µM (active): Potency (UISO)
inactive: Potency (TAB165) | Potency (W2) | max response (CRL-7250) -13.4% | outcome (HEK293) | max response (HaCat [2]) -8.18% | outcome (HaCat [2]) | max response (KB-3-1) 12.8% | outcome (KB-3-1) | max response (NIH3T3 [1]) 3% | outcome (HACAT [4]) | outcome (HEK293T) | Potency (MCC-13) | Potency (MKL-2) | Potency (C33A) | Potency (CAOV3) | Potency (CASKI) | Potency (Es-2)
active: Potency (CRL-7250) 5.26 µM | Potency (HEK293) 4.69 µM
inactive and 1.87 µM (active): Potency (WaGa)
inactive and 5.9 µM (active): Potency (MKL-1)

Cc1[nH]c(=O)c(C#N)cc1-c1ccncc1
inactive: Potency (TAB165) | Potency (W2) | max response (CRL-7250) 1.86% and -12.7% | outcome (CRL-7250) | max response (HEK293) -9.35% | outcome (HEK293) | max response (HaCat [2]) 4.3% and 4.05% and -9.78% | max response (KB-3-1) 6.66% and -5.96% and -18.3% | max response (NIH3T3 [1]) 0.936% | outcome (NIH3T3 [1]) | outcome (HEK293T) | Potency (MCC-13) | Potency (MCC-26) | Potency (MKL-1) | Potency (MKL-2) | outcome (NIH3T3 [3]) | Potency (UISO) | Potency (WaGa) | Potency (C33A) | Potency (CAOV3) | Potency (CASKI) | Potency (Es-2)

— PubChem BioAssay (NCATS)
